Data on 37 molecules can be found in the supplement of paper PMC7411640.

Where a name gives a salt, the structure may show the parent alone.

The assay concerns MDA-MB-468. The assay can be described thus: phospho-S6 immunofluorescence (DAPI-normalised), per-plate z-score; higher = higher phospho-S6 signal (less pathway suppression). Particulars: co-treatment: GDC0941 450 nM; 24 h. As for the experimental part:
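GPCR-targeted compound library (MedChemExpress HY-L006) tested on MDA-MB-468 PTEN-null TNBC cells in 384-well plates at 0.1, 1 or 10 uM, combined with vehicle, GDC0941 450 nM or lapatinib 1 uM, for 24 h. Phospho-S6 (S240/244) immunofluorescence normalised to DAPI and expressed as a per-plate z-score; values are the mean of biological triplicates.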
`CC(C)c1cc(-c2ccc(F)c3ccccc23)nc(N)n1` (compound 10 µM): the “phospho-S6 immunofluorescence (z-score)” value is -1.03. The same measure for `COc1cc(C(C)=O)ccc1OCCCN1CCC(c2noc3cc(F)ccc23)CC1` [Iloperidone] (compound 10 µM): 0.52.

In the case of `CNCCc1ccccn1` [Betahistine (dihydrochloride)] (compound 10 µM), the “phospho-S6 immunofluorescence (z-score)” value was -1.02. As for `COCCOc1ccc(N2CCN(CCn3ncc4c3nc(N)n3nc(-c5ccco5)nc43)CC2)cc1` [Preladenant] (compound 10 µM), the “phospho-S6 immunofluorescence (z-score)” value is -0.66. Consider `COCCc1ccc(OCC(O)CNC(C)C)cc1` (configuration not stated) [Metoprolol (Succinate)] (compound 10 µM), for which the “phospho-S6 immunofluorescence (z-score)” value turned out to be 0.44. The same measure for `O=C(O)COc1cccc(CN(Cc2ccc(-n3cccn3)cc2)S(=O)(=O)c2cccnc2)c1` [Taprenepag] (compound 10 µM): -0.91; for `C[C@H](NC(=O)c1c(C(F)F)nn(C)c1Oc1cccc(C(F)(F)F)c1)c1ccc(C(=O)O)cc1` (compound 10 µM): 0.32. As to `c1cnc(NCc2ccc(CNc3ncccn3)cc2)nc1` (compound 10 µM), the “phospho-S6 immunofluorescence (z-score)” value was -0.12. The same measure for `Cc1nn(C)c2c1C(c1ccc(C(F)(F)F)cc1)C(C#N)=C(N)O2` (configuration not stated) (compound 10 µM): -1.17; for `C[C@H]1CN(C[C@H](Cc2ccccc2)C(=O)NCC(=O)O)CC[C@@]1(C)c1cccc(O)c1` [Alvimopan (dihydrate)] (compound 10 µM): -0.22; for `Cc1cc(OCCCS(C)(=O)=O)cc(C)c1-c1cccc(COc2ccc3c(c2)OC[C@H]3CC(=O)O)c1` (compound 10 µM): -1.06. `CN1CCN(CCc2ccc(Cl)c(Cl)c2)CC1` [BD1063 (dhydrochloride)] (compound 10 µM): the “phospho-S6 immunofluorescence (z-score)” value is 0.51. `C[C@H]1C[C@H]2[C@@H]3CCC4=CC(=O)C=C[C@]4(C)[C@H]3C(=O)C[C@]2(C)[C@@]1(O)C(=O)CO` [Meprednisone] (compound 10 µM): the “phospho-S6 immunofluorescence (z-score)” value was found to be 0.11. With `COc1cc(NC(=O)c2ccccn2)ccc1Cl` (compound 10 µM), the “phospho-S6 immunofluorescence (z-score)” value was -0.65. The same measure for `CCCN(CCc1cccs1)[C@H]1CCc2c(O)cccc2C1` [Rotigotine (Hydrochloride)] (compound 10 µM): -0.16. In the case of `CC1(C)O[C@@H]2C[C@H]3[C@@H]4CCC5=CC(=O)C=C[C@]5(C)[C@@]4(F)[C@@H](O)C[C@]3(C)[C@]2(C(=O)CO)O1` [Triamcinolone (acetonide)] (compound 10 µM), the “phospho-S6 immunofluorescence (z-score)” value was -1.69. The same measure for `CN(C)C(=O)CCSC(SCCC(=O)O)c1cccc(/C=C/c2ccc3ccc(Cl)cc3n2)c1` (configuration not stated) [MK-571 (sodium salt)] (compound 10 µM): -0.65; for `CCC(=O)O[C@]1(C(=O)CCl)[C@@H](C)C[C@H]2[C@@H]3CCC4=CC(=O)C=C[C@]4(C)[C@@]3(F)[C@@H](O)C[C@@]21C` [Clobetasol propionate] (compound 10 µM): -0.19; for `Cc1cc(NC(=O)NCCN2CCC(O)(Cc3ccccc3)CC2)c2ccccc2n1` [Palosuran] (compound 10 µM): -1.78. For the molecule `CN1CCC(=C2c3ccccc3C=Cc3ccccc32)CC1` [Cyproheptadine (hydrochloride)] (compound 10 µM), the “phospho-S6 immunofluorescence (z-score)” value is -0.64. The value for `COC(=O)[C@H](c1ccccc1Cl)N1CCc2sccc2C1` [Clopidogrel (hydrogen sulfate)] (compound 10 µM) was 0.58; that for `c1cc(CN2CCCNCCNCCCNCC2)ccc1CN1CCCNCCNCCCNCC1` [Plerixafor (octahydrochloride)] (compound 10 µM) was -0.24. The value for `CCN(CCCCOC(=O)c1ccc(OC)c(OC)c1)C(C)Cc1ccc(OC)cc1` (configuration not stated) [Mebeverine (hydrochloride)] (compound 10 µM) was 0.43. With `CC(C)(C)NCC(O)c1cc(O)cc(O)c1` (configuration not stated) [Terbutaline (sulfate)] (compound 10 µM), the “phospho-S6 immunofluorescence (z-score)” value was determined as 0.52. Take `Cc1[nH]cnc1CN1CCc2c(c3ccccc3n2C)C1=O` [Alosetron (Hydrochloride)] (compound 10 µM): the “phospho-S6 immunofluorescence (z-score)” value was 0.22. Consider `CCN(CC)Cc1ccc(C(=O)N(CCc2ccccc2OC)[C@@H]2CCNC2)cc1` (compound 10 µM), for which the “phospho-S6 immunofluorescence (z-score)” value was 0.19.

`COc1ccc2c(c1)c(CC(=O)N1CCOCC1)c(C)n2C(=O)c1ccc(Cl)cc1` (compound 10 µM): the “phospho-S6 immunofluorescence (z-score)” value is -3.35. Take `Cc1nc(C(=O)N2CCC[C@H]2Cc2nnc(-c3ccccc3)o2)c(-c2ccccc2F)s1` (compound 10 µM): the “phospho-S6 immunofluorescence (z-score)” value is 0.95.

As for `CN1CCN2c3ccccc3Cc3ccccc3C2C1` (configuration not stated) [Mianserin (hydrochloride)] (compound 10 µM), the “phospho-S6 immunofluorescence (z-score)” value was 1.

Take `C[C@@H]1CCCN1CCc1cc2cc(-c3ccc(C#N)cc3)ccc2o1` (compound 10 µM): the “phospho-S6 immunofluorescence (z-score)” value is -3.3.

As for `C[N+](C)(C)CCOC(N)=O` [Carbamoylcholine (chloride)] (compound 10 µM), the “phospho-S6 immunofluorescence (z-score)” value was determined as 0.06. The same measure for `CCN1CCC[C@H]1CNC(=O)c1cc(S(N)(=O)=O)ccc1OC` [Levosulpiride] (compound 10 µM): 0.22; for `c1ccc(CN(CC2=NCCN2)c2ccccc2)cc1` [Antazoline (hydrochloride)] (compound 10 µM): 0.27. For the molecule `CN1C2CCCC1CC(NC(=O)c1nn(C)c3ccccc13)C2` (configuration not stated) [Granisetron (Hydrochloride)] (compound 10 µM), the “phospho-S6 immunofluorescence (z-score)” value turned out to be 1.08. On to `Cc1ccccc1C(=O)Nc1ccc(C(=O)N2CCCC(O)c3cc(Cl)ccc32)c(C)c1` (configuration not stated) [Tolvaptan] (compound 10 µM), for which the “phospho-S6 immunofluorescence (z-score)” value is 0.01.

For the molecule `COc1cc(/C=C/C(=O)O)ccc1O` [Ferulic acid (sodium)] (compound 10 µM), the “phospho-S6 immunofluorescence (z-score)” value came to 0.56. The value for `CC(C)(C)C1CCC(N(Cc2ccc(C(=O)NCCC(=O)O)cc2)C(=O)Nc2ccc(OC(F)(F)F)cc2)CC1` (configuration not stated) (compound 10 µM) was -3.4.
